Screening data deposited in PubChem by several laboratories.
Compounds with a hit are over-represented: about 2.7% of the library has one in this group of screens.
PP1 counter: PP1-alpha (human) inhibition in PP5 counter-screen; P62136; purified PP1alpha, OMFP fluorescence; inhibition, % at 6.7 µM; 320,000 compounds, 0.9% hits;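 active means inhibition above the mean inhibition of all tested compounds plus 3 SD, computed separately for each screening campaign, cut at about 15% in these data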
Target sequence (P62136 whole entry, looked up): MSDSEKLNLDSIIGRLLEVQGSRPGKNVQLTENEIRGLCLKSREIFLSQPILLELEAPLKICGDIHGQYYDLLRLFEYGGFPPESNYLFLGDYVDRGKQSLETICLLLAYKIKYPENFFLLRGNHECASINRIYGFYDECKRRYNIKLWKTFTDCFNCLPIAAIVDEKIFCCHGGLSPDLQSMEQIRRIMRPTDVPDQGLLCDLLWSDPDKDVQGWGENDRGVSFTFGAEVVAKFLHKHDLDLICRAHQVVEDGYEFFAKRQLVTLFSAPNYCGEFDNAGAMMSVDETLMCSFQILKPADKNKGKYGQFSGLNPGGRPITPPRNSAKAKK
ANO1 block: mouse TMEM16A channel inhibition, primary screen | Q8BHY3 | HEK293 TMEM16A/YFP iodide influx fluorescence, ionomycin | normalized B-score (activity score, 25-100; higher = stronger inhibition) at 10 µM | 310,000 compounds, 1.2% hits | AID 588511;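 active means ratio plate-corrected score three or more library SD toward inhibition, starting fluorescence score within five deviations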;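 further: score derived from kinetic fluorescence span divided by baseline fluorescence per well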
PP5 primary: PP5 (human) phosphatase inhibition | P53041 | inhibition, % at 6.7 µM | 320,000 compounds, 0.18% hits | purified PP5c, OMFP substrate fluorescence;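 active means inhibition above the campaign's mean inhibition across all tested compounds plus 3 SD, cut at about 9.5% in these data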;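 further: 0% = DMSO only and 100% = 100 µM cantharidin control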
PREPL inh: inhibitors of human prolyl oligopeptidase-like enzyme PREPL; inhibition, % at 5.96 µM; AID 2751; recombinant PREPL, fluorescence polarization activity-based probe; Q4J6C6; 320,000 compounds, 0.68% hits; in the data active means inhibition above about 43%;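 further: 0% = enzyme with DMSO and 100% = wells lacking enzyme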
FID counter: counter-screen for HCV NS3 helicase inhibitors: DNA intercalator displacement; DNA fluorescent intercalator displacement, fluorescence; inhibition, % at 7.9 µM; 290,000 compounds, 0.17% hits; AID 1845; in the data active means inhibition above about 37%;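 further: 0% = vehicle and 100% = reference compound; higher means more ethidium bromide displaced from hairpin DNA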
TMEM16A act: mouse TMEM16A channel activation, primary screen; AID 623877; Q8BHY3; 340,000 compounds, 0.3% hits; HEK293 TMEM16A/YFP-H148Q/I152L, iodide quench fluorescence; stronger effect = lower value; B-score at 10 µM;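 active means fluorescence-ratio B-score plate-corrected deviation score at least 3 library SD below zero, with starting fluorescence score within 5 deviations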;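 further: channel opened by trigger with iodide after compound preincubation; score built on the fluorescence ratio of max minus min over baseline; more negative score means more quench and so TMEM16A activation or potentiation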
TMEM16A reconf: TMEM16A (mouse) chloride channel inhibition, re-confirmation; inhibition, % at 10 µM; HEK293 TMEM16A/YFP-H148Q, iodide quench fluorescence; ionomycin added to raise cell calcium; AID 652189; 2,300 compounds, 39% hits; shares compounds with ANO1 block;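 active means mean duplicate percent inhibition, scaled so buffer wells are 0 and the reference blocker 100, over three buffer SD above buffer mean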
TMEM16A Ca cntr: counter-screen for TMEM16A inhibitors: effect on calcium mobilization. shares compounds with ANO1 block. TMEM16A/YFP HEK293, Fluo4 calcium mobilization. calcium response (% of ionomycin), % at 10 µM. 2,300 compounds, 2% hits. AID 652231;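 active means duplicate-averaged calcium signal over 20% of the ionomycin maximum, relative to buffer baseline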;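 further: each well's signal is peak minus trough fluorescence divided by its pre-addition baseline; 0% = buffer wells and 100% = ionomycin wells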
Parental YFP cnt: acts in parental YFP-HEK293 cells lacking TMEM16A, counter-screen; shares compounds with ANO1 block; iodide YFP quench, ionomycin; YFP ratio F(max-min)/F0 at 10 µM; 2,300 tested, under 10 active; AID 652233;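 active means yellow fluorescent protein signal ratio exceeding the buffer control mean by over 5 SD of those controls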;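 further: ratio is mean of duplicate wells from kinetic YFP trace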
ClC-1 rat inh: selectivity of TMEM16A inhibitors: inhibition of rat ClC-1 chloride channel; 2,300 tested, under 10 active; shares compounds with ANO1 block; CHO ClC-1-YFP, iodide influx fluorescence quench; iodide control reads 0, buffer control 100; ratio percent, % at 10 µM;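 active means duplicate-mean ratio percent above the mean of iodide-only control wells, which defines zero, plus 5 of their SD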;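 further: higher percent means stronger block of ClC-1 iodide influx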
* hit, by the source's call; i = inactive; . = no result given.

SMILES | PP1 counter | ANO1 block | PP5 primary | PREPL inh | FID counter | TMEM16A act | TMEM16A reconf | TMEM16A Ca cntr | Parental YFP cnt | ClC-1 rat inh
NC(=O)C1CCCN(C(=O)CCC(=O)c2cccs2)C1 (stereo not drawn) | . | . | . | 18 | . | i | . | . | . | .
CCC(C)N1C(=O)c2ccccc2C1C(=O)NC1CCCCCC1 (stereo not drawn) | -3 | 25* | 3 | 3 | -8 | i | i | i | -1.1 | -17
O=C(Nc1nc(-c2cccs2)cs1)c1ccc(S(=O)(=O)N2CCCC2)cc1 | 2 | 25* | 5 | 16 | -12 | i | i | i | -1.3 | -14
Cc1noc(NS(=O)(=O)c2ccc(NC(=O)C(F)(F)C(F)(F)C(F)(F)F)cc2)c1C | 1 | i | 1 | 12 | . | i | . | . | . | .
C[C@@H]1O[C@@H](Oc2c(-c3ccc(O)c(O)c3)oc3cc(O)cc(O)c3c2=O)[C@H](O)[C@H](O)[C@H]1O | . | . | . | 19 | . | i | . | . | . | .
COc1ccc(CCC(=O)NNC(=O)c2ccccn2)cc1OC | . | . | . | . | . | i | . | . | . | .
CC(=O)c1ccc(NC(=O)Nc2cccc(Cl)c2)cc1 | 5 | 25* | 2 | 1 | 5 | i | 54%* | i | -1.1 | -27
COc1ccc(/C(O)=C/C(=O)C(=O)NNC(=O)C(O)(c2ccccc2)c2ccccc2)cc1 | 14 | 100* | 3 | 12 | -28 | -10* | 20%* | i | -1.4 | 0
O=C(NC1CCCC1)c1cc(COc2ccc3ncccc3c2)on1 | -5 | 25* | -2 | -8 | -24 | i | i | i | -1.1 | -22
Cc1ccc(NC(=S)N2CCC(c3ccccc3)C2)c(Cl)c1 (stereo not drawn) | -6 | i | 3 | 13 | -16 | i | . | . | . | .
CCN(CC)S(=O)(=O)c1cccc(C(=O)Nc2nc3cc4c(cc3s2)OCCO4)c1 | 0 | 100* | 5 | 0 | -2 | i | 20%* | i | -0.5 | -5
O=C(C1CCC1)N1CCc2cc(S(=O)(=O)N3CCN(c4ccccn4)CC3)ccc21 | 0 | i | 2 | -41 | -20 | i | i | i | -1.2 | -4
CN1c2ccccc2C(O)=C(C(=S)Nc2ccc(Cl)cc2)S1(=O)=O | 5 | 100* | 0 | 2 | 7 | i | 20%* | i | -0.92 | -8
COc1cc(CN(C)CC(=O)c2[nH]c(C)c(C(C)=O)c2C)ccc1OC(F)F | 1 | 25* | -4 | -2 | -1 | i | 17%* | i | -0.99 | -14
CCCCN(Cc1cc2cc(OC)ccc2[nH]c1=O)S(=O)(=O)c1ccc(C)cc1 | 13 | 25* | 4 | -6 | 21 | i | 29%* | i | -0.64 | -18
O=C(Nc1nc2cc3c(cc2s1)OCCO3)c1cccc(N2C(=O)CCC2=O)c1 | 4 | i | 3 | -6 | -6 | i | . | . | . | .
CCOc1ccc(N/C=C/C(=O)c2ccc(OC)cc2)c([N+](=O)[O-])c1 | -5 | i | 3 | 13 | 2 | i | . | . | . | .
O=C(NCc1ccc(N2CCCC2=O)cc1)Nc1cccc(Cl)c1 | 8 | 25* | 1 | 13 | -10 | i | i | i | -1.1 | -6
COc1cc(-c2nc(C(=O)NCC3CCCO3)cc3c2[nH]c2ccccc23)cc(OC)c1OC (stereo not drawn) | 0 | i | 8 | 19 | -26 | i | . | . | . | .
CCOc1cc(C(=O)Nc2cc(C)ccn2)cc(OCC)c1OCC | 5 | 100* | 6 | 14 | -20 | i | i | i | -1.4 | -2
Nc1nc(CN2CCN(c3ccccc3)CC2)nc(Nc2ccc(Cl)cc2)n1 | -4 | 25* | 1 | 3 | -5 | i | i | i | -1.1 | -2
